These results are taken from PubChem BioAssay (NCI).

Values joined by “and” are separate entries in the source; they are usually repeats but may differ in a detail not shown here. Equal values may be shown once. About 83,000 compounds went through this panel and 20% of them were active in at least one assay; those are over-represented in the sample as a whole.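 Single-dose data. Exposure time 48 hours. Values below 10 considered active.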 Values without a mark were called inactive. Active and inactive are the calls of the source.

This assay relates to MDA-MB-468 breast. Briefly: NCI-60 one-dose screen, 48 h (100 = growth as untreated, 0 = no growth, -100 = all killed). The note with it: 10 µM unless noted.
With `COC(=O)CSc1ccc(Cl)cc1`, the growth is 126%.

With `CCCCCCCOc1cccc(/C=C2/C(=O)N=C3SCCCN32)c1`, the growth was 56.8%. As to `CCCCCCCCCCCC(c1ccccc1)N(C)C` (stereo not given), the growth was 95.4%. The result for `OCc1cccc(F)c1` reads 68.9%. The result for `Cc1ccc(C(=O)c2ccccc2)c(C)c1` reads 111%; that for `Cn1ccc(=O)nc1`, 71.1%; that for `CCCCNCCC(O)c1cc2ccc(C(F)(F)F)cc2c2cc(C(F)(F)F)ccc12` (stereo not given), -91% (active). Take `COc1cc2cc(NCc3ccc(F)cc3)nc(C)c2cc1OC`: the growth is 62.8%. In the case of `CCN(CC)CC(O)Cc1ccc(OC)cc1` (stereo not given) it was 97.9%.

In the case of `CCOC(=O)CNC`, the growth was 101%.

Take `O=c1ccc2nc(-c3ccccc3)nn(-c3ccccn3)c-2c1`: the growth was -65.2% (active). Regarding `CCCCCCCCCCCCCCCC[N+]1(C)CCOCC1`, the growth was -50.9% (active). Take `CCOC(=O)c1c2c(c(C)n1Cc1ccc(OC)cc1)-c1oncc1CC2`: the growth is 97.8%. The result for `COc1ccc(Oc2[nH]n(C3=Nc4ccccc4Sc4ccccc43)c(=O)c2C#N)cc1` reads 98.5%. The result for `Cc1ccc2c(C3C(C#N)=C(N)Oc4cc5ccccc5cc43)cc(=O)oc2c1` (stereo not given) reads 30.3%; that for `O=C(O)c1ccc(=O)[nH]n1`, 123%; that for `COc1ccc2c(c1)c(-c1nc(-c3c[nH]c4c(Cl)nccc34)cs1)cn2C`, -23% (active). For `Nc1nc(Nc2ccccc2SSc2ccccc2Nc2nc(N)nc(-c3cccc(Br)c3)n2)nc(-c2cccc(Br)c2)n1`, the growth is 95.4%. Turning to `CN(C)C(=O)c1cc2cnc(Nc3ccc(-c4csc5c(=O)cc(N6CCOCC6)oc45)cc3)nc2n1C1CCCC1`, the growth is -5.41% (active). In the case of `CCOC(=O)Nc1ccc2c(c1)C(=O)N(CCOC)c1ccccc1O2` it was 20.2%; in that of `COc1cc(NS(C)(=O)=O)ccc1Cc1c2ccccc2nc2ccccc12`, -14.1% (active). As to `COc1ccc(C(=O)c2ccccc2CN2C(=O)c3ccccc3C2=O)cc1`, the growth was 115%. The result for `CCN(CC)c1ccc2cc(C(Nc3ccc(Br)c(C(F)(F)F)c3)c3nnnn3C(C)(C)C)c(=O)oc2c1` (stereo not given) reads 118%; that for `CC(CNc1nc(Nc2ccc(Cl)c(Cl)c2)nc(C(Cl)(Cl)Cl)n1)N(C)C` (stereo not given), -43.3% (active); that for `CCCCCCNC(=O)Oc1ccc(/C(=C(\C)c2ccc(OC)cc2)c2ccc(OCCN3CCCCC3)cc2)cc1`, 75.6%. With `Oc1cc(Nc2ccnc3cc(Cl)ccc23)c2ncccc2c1`, the growth was 47.4%. The result for `COc1ccc(-c2cn3c(ccc4ccccc43)n2)cc1` reads 108%.

With `C/C=C/CC(C)C(O)[C@H](NC(=O)[C@@H]1CCCN1C(=O)[C@](C)(CC)NC(=O)CCCCCCCCC)C(=O)N[C@@](C)(CC)C(=O)N[C@@H](CCC(N)=O)C(=O)N[C@H](CCC(N)=O)C(=O)NC(C)(C)C(=O)NC(C)(C)C(=O)N[C@@H](CCC(N)=O)C(=O)N[C@H](CC(C)C)C(=O)N[C@H](CO)CC(C)C` (stereo not given in full), the growth was -10.2% (active) and -64% (active). As to `CCCn1cc2c(=O)nc3sc(Cc4ccccc4)c(C)n3c2n1`, the growth is 111%. Regarding `COc1cccc(/C=C2\COc3ccc(O)cc3C2=O)c1`, the growth is 66.2%. The result for `CCN(CC)CCCN1C(=O)c2c(c(C)c3c(oc4cc(OC)ccc43)c2C)C1=O` reads 116%.

As for `CCOC(=O)C(NC(=O)C(Cl)Cl)C(O)c1ccccc1` (stereo not given), the growth was 102%.

`S=C1CC(=S)NC(=S)N1`: the growth was 95.8%. In the case of `CC(C)(C#N)c1cc(F)cc(C(=O)Nc2cc(Nc3ncccc3-c3ncnc4nc[nH]c34)ccc2F)c1` it was 107%; in that of `c1cc(CNC23CC4CC(CC(C4)C2)C3)cc(C[N+](Cc2cccc(CNC34CC5CC(CC(C5)C3)C4)c2)(Cc2cccc(CNC34CC5CC(CC(C5)C3)C4)c2)Cc2cccc(CNC34CC5CC(CC(C5)C3)C4)c2)c1` (stereo not given), -47.1% [42 µM] (active); in that of `COc1cc2nc(SCc3cc(OC)c(OC)c(OC)c3)n(Cc3ccccc3)c(=O)c2cc1OC`, -10.1% (active).

For the molecule `c1ccc(/C(=N\N=C(/c2ccccc2)c2cccs2)c2cccs2)cc1`, the growth was 105%. The result for `NS(=O)(=O)c1ccc(N2Cc3cc(Cl)ccc3OC3=C2C(=O)N(CC2CCCCC2)C3=O)cc1` reads -81.1% (active). The result for `NC(N)=Nc1ccc(Oc2cccc(NC(N)=Nc3ccc(I)cc3F)c2)cc1` reads 35.5%; that for `COC(=O)c1ccc2c(c1)NC(=O)[C@@H]1CCCN21`, 109%.
